Results on eight compounds are retold here after PubChem BioAssay (Tox21).

Values without a mark were called inactive. Inconclusive results are not listed. Activity calls are given as the source filed them. Unless noted, the call rests on the fitted dose curve; in most records, active means well fitted curve in the direction sought with a large enough effect in the repeat runs; inconclusive means weak or mixed curves; inactive means no such curve, though single readings can be large; an effect the other way counts as inactive or inconclusive.

The nature of assay [1]: qHTS assay for small molecule agonists of the p53 signaling pathway (AID 651631; calls by dose curve; further: nearly all actives have a fitted effect of over 15% in size). The procedure, abridged: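 Readout was fluorescence from the LiveBLAzer FRET substrate, applied for 2 h at room temperature after 16 h compound exposure at 37 °C. Cells were the p53RE-bla HCT-116 line, with beta-lactamase driven by p53 response elements.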
In general terms: qHTS replaces the single test concentration by a dilution series.

Assay [2] is described as follows: qHTS assay for small molecule agonists of the p53 signaling pathway - cell viability (AID 651633; calls by dose curve; further: series mostly up to about 83 µM; nearly all actives have a fitted effect of over 30% in size). The procedure, abridged:
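Viability counter-read: CellTiter-Glo luminescence (30 min, room temperature) in the same p53RE-bla plates. These plates had been exposed to compounds for 16 h at 37 C.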

Assay [3] can be described thus: qHTS assay for small molecules that induce genotoxicity in human embryonic kidney cells expressing luciferase-tagged ATAD5 - cell viability (AID 651634; calls by dose curve; further: nearly all actives have a fitted effect of over 25% in size). The procedure, abridged:
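Quantitative high-throughput format. HEK293T cells expressing ATAD5 fused to luciferase were plated at 2,000 cells/well and treated 15.5 hr with compound versus DMSO. Viability was determined by fluorescent live-cell protease substrate, 30 min at 37C.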

Assay [4] is described as follows: qHTS assay for small molecule disruptors of the mitochondrial membrane potential - cell viability (AID 720634; calls by dose curve;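 further: human HepG2 liver cancer cells; series mostly up to about 83 µM; nearly all actives have a fitted effect of over 20% in size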). Put shortly:
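Same-well counter-screen: following the MMP dye addition, CellTiter-Glo was added to 1 hr compound-treated HepG2 cells and luminescence read after 30 min at room temperature.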

The nature of assay [5]: qHTS assay to test for compound auto fluorescence at 590 nm (red) in HepG2 cells (AID 720674). Put shortly: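 1 hr compound incubation on HepG2 cells, 37 C, 5% CO2; plate read ex 540 nm / em 590 nm; intensities reported as Rose Bengal sodium equivalents.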
Assay [6] can be described thus: qHTS assay to test for compound auto fluorescence at 535 nm (green) in HepG2 cells (AID 720675).
A short description of assay [7]: qHTS assay to test for compound auto fluorescence at 460 nm (blue) in HEK293 cells (AID 720678). Put shortly: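 Triamterene serves as the blue fluorophore standard. Compound signal at 405/460 nm is read in HEK293 wells (2,000 cells, 10% dialyzed FBS) after overnight treatment at 37C.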
A short description of assay [8]: qHTS assay to test for compound auto fluorescence at 590 nm (red) in HEK293 cells (AID 720679). Put shortly: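 We plated HEK293 cells in 10% dialyzed FBS medium, let them adhere for 4-5 hr, then added 23 nL compound. Overnight at 37C and 5% CO2 preceded fluorescence measurement at 540/590nm.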
The nature of assay [9]: qHTS assay to test for compound auto fluorescence at 535 nm (green) in HEK293 cells (AID 720680).
Assay [10] is described as follows: qHTS assay to test for compound auto fluorescence at 460 nm (blue) in HEK293 cell free culture (AID 720681). The procedure, abridged:
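Blue fluorescence (Ex 405/Em 460 nm, triamterene-equivalent) was read immediately after pin transfer of compound or DMSO into medium (DMEM, 10% FBS) without cells.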

Assay [11] is described as follows: qHTS assay to test for compound auto fluorescence at 535 nm (green) in HEK293 cell free culture (AID 720682). The procedure, abridged: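 Compounds were pin-transferred into cell-free DMEM with 10% FBS, and green fluorescence was read at excitation 485 nm and emission 535 nm. Intensities were expressed as fluorescein-equivalent values.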
Assay [12] in a line: qHTS assay to test for compound auto fluorescence at 590 nm (red) in HepG2 cell free culture (AID 720684). The procedure, abridged: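 No cells present: MEM + 10% FBS only. Compound pinned in, red label read (540/590 nm). Activity = fluorescence equivalent to Rose Bengal sodium.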
Assay [13] can be described thus: qHTS assay to test for compound auto fluorescence at 460 nm (blue) in HepG2 cell free culture (AID 720685). The procedure, abridged: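 Cell-free plates of MEM plus 10% FBS received 23 nL compound or DMSO vehicle; blue-channel (405/460 nm) intensity scored against triamterene as reference fluorophore.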
Assay [14] is described as follows: qHTS assay to test for compound auto fluorescence at 535 nm (green) in HepG2 cell free culture (AID 720686).
Assay [15] is described as follows: qHTS assay to test for compound auto fluorescence at 460 nm (blue) in HepG2 cells (AID 720687). Put shortly:
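Blue-channel autofluorescence (Ex/Em 405/460 nm, triamterene-equivalent) was measured after 1 hr compound exposure at 37 C, 5% CO2. Cells were HepG2, plated overnight at 37 C in MEM plus 10% FBS.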

The target of assay [16] is Glucocorticoid receptor (Homo sapiens) (UniProt P04150). Put plainly: qHTS assay to identify small molecule agonists of the glucocorticoid receptor (GR) signaling pathway (AID 720691; active means well fitted activation curve with a large enough effect in the signal ratio in the repeat runs, not every such curve was filed as active; the % refers to the signal ratio). The procedure, abridged:
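A HeLa cervical cancer line expressing GR and a glucocorticoid response element-driven beta-lactamase gene is treated with compounds for 18 h; LiveBLAzer B/G FRET substrate is then applied and fluorescence read.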

Assay [17] has the same target. Put plainly: qHTS assay to identify small molecule antagonists of the glucocorticoid receptor (GR) signaling pathway (AID 720692; active means well fitted inhibition curve with a large enough effect in the signal ratio in the repeat runs, not every such curve was filed as active; the % refers to the signal ratio). Put shortly: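 GRE-bla HeLa line, dex-stimulated (5 nM final). Compound exposure 18 h, 37 C. Beta-lactamase FRET read after 2 h RT substrate.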
Assay [18] in a line: qHTS assay for small molecules that induce genotoxicity in human embryonic kidney cells expressing luciferase-tagged ATAD5 (AID 651632). Further: nearly all actives have a fitted effect of over 15% in size. Put shortly:
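Test compounds were delivered by pin tool onto HEK293T reporter cells (2,000/well) expressing ATAD5 fused to luciferase. After 16 hr at 37C, 5% CO2, Amplite was added for 30 min at room temperature and luminescence was measured.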

A short description of assay [19]: qHTS assay to test for compound auto fluorescence at 590 nm (red) in HEK293 cell free culture (AID 720683). Put shortly: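 Red-channel autofluorescence of compounds in culture medium (DMEM, 10% FBS), no cells, measured at 540/590 nm. Rose Bengal sodium is the reference fluorophore for equivalence.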
Assay [20] can be described thus: qHTS assay for small molecule disruptors of the mitochondrial membrane potential (AID 720635). Further: potency means the concentration at half of the fitted maximal effect. Put shortly: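 Mitochondrial membrane potential tracked with Mito-MPS dye, red aggregates (ex 540/em 590 nm) against green monomers (ex 490/em 535 nm). Compound treatment 1 hr at 37C, dye 30 min in HepG2.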

Glucocorticoid receptor (Homo sapiens), sequence (P04150 whole entry, looked up): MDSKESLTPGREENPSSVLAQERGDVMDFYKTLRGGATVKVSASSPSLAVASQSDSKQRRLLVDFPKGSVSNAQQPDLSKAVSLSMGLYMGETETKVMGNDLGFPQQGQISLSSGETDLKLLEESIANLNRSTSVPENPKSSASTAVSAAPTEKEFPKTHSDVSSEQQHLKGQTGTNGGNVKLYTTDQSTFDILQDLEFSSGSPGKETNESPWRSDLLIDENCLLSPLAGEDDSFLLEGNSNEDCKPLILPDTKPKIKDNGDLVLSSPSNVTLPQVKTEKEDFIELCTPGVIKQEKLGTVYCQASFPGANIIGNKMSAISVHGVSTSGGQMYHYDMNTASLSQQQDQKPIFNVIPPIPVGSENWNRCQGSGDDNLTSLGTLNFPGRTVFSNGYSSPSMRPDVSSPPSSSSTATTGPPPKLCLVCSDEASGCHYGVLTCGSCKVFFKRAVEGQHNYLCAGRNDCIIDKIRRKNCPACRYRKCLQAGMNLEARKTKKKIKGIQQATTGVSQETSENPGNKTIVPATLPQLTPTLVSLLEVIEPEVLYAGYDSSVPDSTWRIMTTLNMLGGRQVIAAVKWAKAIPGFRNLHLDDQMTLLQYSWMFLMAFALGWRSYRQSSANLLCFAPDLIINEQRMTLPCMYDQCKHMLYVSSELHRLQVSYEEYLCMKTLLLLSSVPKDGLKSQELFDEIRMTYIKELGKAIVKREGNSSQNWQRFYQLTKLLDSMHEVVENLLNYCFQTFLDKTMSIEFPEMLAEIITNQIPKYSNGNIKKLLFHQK

Consider `Cc1cc(O)c(Cl)cc1C`, for which the Potency entry in [1] and in [16] was “inactive” throughout. Also, the compound was classed as inactive in assay [2], in assay [3], in assay [4], in assay [5], in assay [6] and in assay [7]. The compound was classed as inactive in [8], in [9], in [10], in assay [11], in assay [12] and in [13]. The compound was classed as inactive in assay [14], in assay [15] and in assay [17].

`Cc1ccc2cccnc2c1`: the Potency entry in assay [1] was “inactive”. Moreover, the compound was called inactive in assay [2], in assay [3], in [4], in assay [5], in assay [8] and in assay [10]. The compound was called inactive in [11], in assay [12], in assay [13], in [14], in [15] and in assay [17].

On to `C=C(C)C(=O)OCCCC`, for which the Potency entry in [1] and in assay [18] was “inactive” each time. Also, the outcome in assay [3], in assay [4], in assay [5], in [6], in assay [7] and in assay [8] was inactive. The result in [9], in assay [10], in [11], in assay [19], in [12] and in assay [13] was inactive. In addition, the compound was called inactive in assay [14] and in [15].

As to `CCO[Si](CC(C)C)(OCC)OCC`, the Potency entry in assay [1] is “inactive”. For the same compound, the compound was called inactive in [2], in [3], in assay [4], in [5], in assay [6] and in assay [7]. Further, the outcome in assay [8], in [9], in [10], in assay [11], in assay [19] and in assay [12] was inactive. The call in assay [13] and in assay [15] was inactive. Further, the Potency in [20] was 27.3 µM (active).

Regarding `CC[N+](C)(CC)CC`, the Potency entry in assay [1], in [18] and in [16] was “inactive” each time. Moreover, the compound was called inactive in [3], in assay [4], in assay [5], in assay [6], in assay [7] and in assay [8]. Moreover, the result in [9], in assay [10], in assay [11], in assay [19], in [12] and in [13] was inactive. Also, the compound was classed as inactive in [14], in assay [15] and in [17].

With `O=C[C@@H](O)[C@H](O)[C@H](O)CO`, the Potency result in assay [1] and in assay [18] was “inactive” throughout. Moreover, the outcome in assay [5], in assay [6], in [7], in assay [8], in assay [9] and in [10] was inactive. The compound was classed as inactive in [11], in assay [19], in [12], in [13], in [14] and in assay [15].

`CC(=O)Nc1ccc(S(=O)(=O)Nc2cc(C)on2)cc1`: the Potency entry in assay [1] and in assay [20] was “inactive” in each case. Besides, the result in assay [2], in assay [3], in [4], in assay [5], in assay [6] and in [8] was inactive. Further, the compound was called inactive in [9], in [10], in assay [11], in assay [12], in assay [13] and in assay [14]. Also, the compound was called inactive in assay [15] and in [17].

As to `C[C@@H](CN1CC(=O)NC(=O)C1)N1CC(=O)NC(=O)C1`, the Potency entry in assay [1] and in assay [18] was “inactive” each time. Moreover, the call in [3], in assay [4], in assay [5], in assay [6], in assay [7] and in assay [8] was inactive. In addition, the call in assay [9], in assay [10], in assay [11], in assay [19], in assay [12] and in [13] was inactive. Further, the compound was classed as inactive in assay [14] and in [15].
